Read-out in assay [1]: Urokinase-type plasminogen activator receptor (uPAR), PLAUR (gene 5329)
As to the kind of experiment: BSK_BE3C_uPAR: BioMAP Diversity Plus: BE3C Assay for Urokinase-type plasminogen activator receptor (uPAR) Biomarker Activity (AID 2283039).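 As to outcome: uPAR protein level measured by ELISA on the cells; cells exposed to compound for one day before measurement.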 The settings on record: primary human bronchial epithelial cells; actives raise or lower the signal. The method in brief: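 Chemically treated human bronchial epithelial cells (lung primary) are assayed for uPAR by ELISA after 24 h, with data fitted in both directions using DMSO as negative control.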

Read-out in assay [2]: Interleukin-6 (IL6), IL6 (gene 3569)
As to the kind of experiment: BSK_CASM3C_IL6: BioMAP Diversity Plus: CASM3C Assay for Interleukin-6 (IL6) Biomarker Activity for (AID 2283040). The settings on record: primary human coronary artery smooth muscle cells; actives raise or lower the signal.

Read-out in assay [3]: Tissue plasminogen activator (tPA), PLAT (gene 5327)
Description: BSK_BE3C_tPA: BioMAP Diversity Plus: BE3C Assay for Tissue plasminogen activator (tPA) Biomarker Activity (AID 2283041).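 Also: tPA level quantified by ELISA one day after compound addition.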 The settings on record: primary human bronchial epithelial cells; actives raise or lower the signal. The gist of the method: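 Using human lung primary bronchial epithelial cells, tPA was measured by ELISA 24 h after dosing; data fitted relative to DMSO.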

Read-out in assay [4]: Interleukin-8 (IL8), CXCL8 (gene 3576)
As to the kind of experiment: BSK_CASM3C_IL8: BioMAP Diversity Plus: CASM3C Assay for Interleukin-8 (IL8) Biomarker Activity (AID 2283042).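 Also: IL-8 protein level quantified by ELISA.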 The settings on record: primary human coronary artery smooth muscle cells; actives raise or lower the signal.

Read-out in assay [5]: Human Leukocyte Antigen - DR isotype (HLADR), HLA-DRA (gene 3122)
Description: BSK_CASM3C_HLADR: BioMAP Diversity Plus: CASM3C Assay for Human Leukocyte Antigen - DR isotype (HLADR) Biomarker Activity (AID 2283043).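 Also: cell-surface HLA-DR protein level quantified by ELISA.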 The settings on record: primary human coronary artery smooth muscle cells; actives raise or lower the signal.

Read-out in assay [6]: Macrophage colony-stimulating factor (MCSF), CSF1 (gene 1435)
Description: BSK_CASM3C_MCSF: BioMAP Diversity Plus: CASM3C Assay for Macrophage colony-stimulating factor (MCSF) Biomarker Activity (AID 2283044).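 Also: M-CSF protein amount quantified by ELISA after 24 h exposure.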 The settings on record: primary human coronary artery smooth muscle cells; actives raise or lower the signal.

Read-out in assay [7]: Low-density lipoprotein receptor (LDLR), LDLR (gene 3949)
As to the kind of experiment: BSK_CASM3C_LDLR: BioMAP Diversity Plus: CASM3C Assay for Low-density lipoprotein receptor (LDLR) Biomarker Activity (AID 2283045).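 Also: LDLR protein level on the cell surface quantified by ELISA.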 The following applies: primary human coronary artery smooth muscle cells; actives raise or lower the signal.

Read-out in assay [8]: Monocyte Chemoattractant Protein-1 (MCP1), CCL2 (gene 6347)
As to the kind of experiment: BSK_CASM3C_MCP1: BioMAP Diversity Plus: CASM3C Assay for Monocyte Chemoattractant Protein-1 (MCP1) Biomarker Activity (AID 2283046).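 Also: MCP-1 level quantified by ELISA 24 h after dosing.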 The settings on record: primary human coronary artery smooth muscle cells; actives raise or lower the signal.

Assay [9] in a line: BSK_CASM3C_Proliferation: Cell Proliferation Assessment in the BioMAP Diversity Plus: CASM3C Assay (AID 2283047).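 Also: sulforhodamine B total protein stain as relative cell number at 560 nm; sub-confluent cells exposed 48 h before staining; fitted both ways against DMSO so gain or loss of cell number.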 The following applies: primary human coronary artery smooth muscle cells.
Read-out in assay [10]: Monokine induced gamma interferon (MIG), CXCL9 (gene 4283)
As to the kind of experiment: BSK_CASM3C_MIG: BioMAP Diversity Plus: CASM3C Assay for Monokine induced gamma interferon (MIG) Biomarker Activity (AID 2283048).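 Also: MIG protein level measured by ELISA.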 The following applies: primary human coronary artery smooth muscle cells; actives raise or lower the signal.

Read-out in assay [11]: serum amyloid A (SAA), SAA1 (gene 6288)
Description: BSK_CASM3C_SAA: BioMAP Diversity Plus: CASM3C Assay for serum amyloid A (SAA) Biomarker Activity (AID 2283049).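 Also: SAA protein level quantified by ELISA.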 The settings on record: primary human coronary artery smooth muscle cells; actives raise or lower the signal.

Assay [12] is described as follows: BSK_CASM3C_SRB: Viability Assessment in the BioMAP Diversity Plus: CASM3C Assay (AID 2283050).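 Also: total protein by SRB staining as cytotoxicity measure in parallel cultures; cells exposed to compound for 24 h.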 The settings on record: primary human coronary artery smooth muscle cells.
Read-out in assay [13]: Thrombomodulin, THBD (gene 7056)
Description: BSK_CASM3C_Thrombomodulin: BioMAP Diversity Plus: CASM3C Assay for Thrombomodulin Biomarker Activity (AID 2283051).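 Also: thrombomodulin protein level measured by ELISA 24 h after dosing.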 The settings on record: primary human coronary artery smooth muscle cells; actives raise or lower the signal.

Read-out in assay [14]: Tissue Factor, F3 (gene 2152)
Description: BSK_CASM3C_TissueFactor: BioMAP Diversity Plus: CASM3C Assay for Tissue Factor Biomarker Activity (AID 2283052).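 Also: cell surface tissue factor protein level read by ELISA.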 The following applies: primary human coronary artery smooth muscle cells; actives raise or lower the signal.

Read-out in assay [15]: Interferon-gamma inducible Protein 10 (IP10), CXCL10 (gene 3627)
As to the kind of experiment: BSK_hDFCGF_IP10: BioMAP Diversity Plus: hDFCGF Assay for Interferon-gamma inducible Protein 10 (IP10) Biomarker Activity (AID 2283053). The settings on record: primary human foreskin fibroblasts; actives raise or lower the signal. The method in brief: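 Chemical-treated human skin fibroblasts (primary) were sampled at 24 h for IP-10 by ELISA. Both increases and decreases relative to DMSO were scored.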

Read-out in assay [16]: Urokinase-type plasminogen activator receptor (uPAR), PLAUR (gene 5329)
As to the kind of experiment: BSK_CASM3C_uPAR: BioMAP Diversity Plus: CASM3C Assay for Urokinase-type plasminogen activator receptor (uPAR) Biomarker Activity (AID 2283054).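 Also: cell-surface uPAR protein level quantified by ELISA.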 The following applies: primary human coronary artery smooth muscle cells; actives raise or lower the signal.

Read-out in assay [17]: Vascular cell adhesion molecule 1 (VCAM1), VCAM1 (gene 7412)
Description: BSK_CASM3C_VCAM1: BioMAP Diversity Plus: CASM3C Assay for Vascular cell adhesion molecule 1 (VCAM1) Biomarker Activity (AID 2283055).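 Also: VCAM-1 protein level quantified by ELISA on the cells.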 The settings on record: primary human coronary artery smooth muscle cells; actives raise or lower the signal.

Read-out in assay [18]: Collagen III, COL3A1 (gene 1281)
As to the kind of experiment: BSK_hDFCGF_CollagenIII: BioMAP Diversity Plus: hDFCGF Assay for Collagen III Biomarker Activity (AID 2283056). The settings on record: primary human foreskin fibroblasts; actives raise or lower the signal. The method in brief: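 ELISA readout of Collagen III in human dermal (foreskin) fibroblasts, taken 24 h post-treatment. Gain or loss relative to DMSO vehicle fitted in both directions.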

Read-out in assay [19]: Epidermal growth factor receptor (EGFR), EGFR (gene 1956)
As to the kind of experiment: BSK_hDFCGF_EGFR: BioMAP Diversity Plus: hDFCGF Assay for Epidermal growth factor receptor (EGFR) Biomarker Activity (AID 2283057). The following applies: primary human foreskin fibroblasts; actives raise or lower the signal. The method in brief: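 Cell-based multiplexed assay in primary human foreskin fibroblasts. EGFR is read by ELISA 24 h after treatment and compared with DMSO controls.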

Read-out in assay [20]: Interleukin-8 (IL8), CXCL8 (gene 3576)
Description: BSK_hDFCGF_IL8: BioMAP Diversity Plus: hDFCGF Assay for Interleukin-8 (IL8) Biomarker Activity (AID 2283058). The following applies: primary human foreskin fibroblasts; actives raise or lower the signal. The method in brief:
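IL-8 levels read by ELISA at 24 hours after dosing human skin fibroblast cultures. Parallel SRB staining assessed overt cytotoxicity, and gain or loss of signal was fitted against DMSO control.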

Each structure is given as a SMILES string. The source made the active and inactive calls. The calls were made as follows: active = hit-call score of the fitted dose curve at least 0.9, where 1 is the maximum; inactive = score below 0.9.

Results on 6 compounds are retold here after PubChem BioAssay (EPA / NIEHS).

As for `COc1nc(NC(C)C)nc(NC(C)C)n1`, in assay [1], the concentration at half-maximal activity (AC50) was 2.36 µM (active). In addition, the outcome in assay [2], in assay [3], in assay [4], in assay [5], in [6] and in assay [7] was inactive. The result in assay [8], in [9], in [10], in assay [11], in assay [12] and in assay [13] was inactive. The outcome in assay [14], in assay [15], in assay [16], in assay [17], in [18] and in [19] was inactive. The outcome in [20] was inactive.

`CCNc1nc(Cl)nc(NCC)n1`: the outcome in assay [1], in assay [2], in assay [3], in [4], in assay [5] and in assay [6] was inactive. Further, the outcome in [7], in assay [8], in assay [9], in assay [10], in assay [11] and in assay [12] was inactive. Moreover, the outcome in assay [13], in assay [14], in assay [15], in assay [16], in [17] and in [18] was inactive. In addition, the result in [19] and in assay [20] was inactive.

Regarding `CC(C)Oc1cc(-n2nc(C(C)(C)C)oc2=O)c(Cl)cc1Cl`, the outcome in assay [1], in [2], in assay [3], in assay [4], in assay [5] and in assay [6] was inactive. For the same compound, the result in assay [7], in assay [8], in assay [10], in [11], in assay [12] and in [14] was inactive. The result in [16], in assay [17], in [18], in assay [19] and in [20] was inactive. The AC50 in assay [9] was 29 µM (active); in [13], 25.7 µM (active); in assay [15], 29.8 µM (active).

Consider `N#Cc1cc(Br)c(O)c(Br)c1`, for which the result in assay [1], in assay [2], in assay [3], in [4], in assay [5] and in assay [6] was inactive. Also, the outcome in assay [7], in assay [8], in [9], in assay [10], in assay [11] and in [12] was inactive. The outcome in assay [13], in assay [14], in [17], in assay [18], in assay [19] and in [20] was inactive. The AC50 in assay [15] is 10.9 µM (active); in assay [16], 0.405 µM (active).

Take `Cc1cc(Cl)ccc1OCC(=O)O`: the result in [1], in [2], in assay [3], in assay [4], in assay [5] and in assay [6] was inactive. The outcome in assay [7], in [8], in assay [9], in assay [10], in assay [11] and in assay [12] was inactive. The outcome in assay [13], in assay [14], in [15], in assay [16], in assay [17] and in assay [18] was inactive. Also, the result in assay [19] and in assay [20] was inactive.

For `CCNc1nc(Cl)nc(NC(C)C)n1`, the result in [1], in assay [2], in assay [3], in [4], in assay [5] and in assay [6] was inactive. For the same compound, the result in assay [7], in [8], in [9], in [10], in assay [11] and in assay [12] was inactive. Also, the result in assay [13], in assay [14], in assay [15], in assay [17], in [18] and in [19] was inactive. The result in [20] was inactive. In assay [16], the concentration at half-maximal activity (AC50) was 20 µM (active).
